Like-named read-outs stand apart in the source and are kept apart here.
Tests used:
CHEK1 = settings: concentration: 1 μM, replicates: in singlicate; n = 1
CHEK2 = settings: concentration: 1 μM, replicates: in singlicate; n = 1
CIT = settings: concentration: 1 μM, replicates: in singlicate; n = 1
CLK1 = settings: concentration: 1 μM, replicates: in singlicate; n = 1
CLK2 = settings: concentration: 1 μM, replicates: in singlicate; n = 1
CLK3 = settings: concentration: 1 μM, replicates: in singlicate; n = 1
CLK4 = settings: concentration: 1 μM, replicates: in singlicate; n = 1
CSF1R-autoinhibited = settings: concentration: 1 μM, replicates: in singlicate; n = 1
CSF1R = settings: concentration: 1 μM, replicates: in singlicate; n = 1
CSK = settings: concentration: 1 μM, replicates: in singlicate; n = 1
CSNK1A1L = settings: concentration: 1 μM, replicates: in singlicate; n = 1
CSNK1A1 = settings: concentration: 1 μM, replicates: in singlicate; n = 1
CSNK1D = settings: concentration: 1 μM, replicates: in singlicate; n = 1
CSNK1E = settings: concentration: 1 μM, replicates: in singlicate; n = 1
CSNK1G1 = settings: concentration: 1 μM, replicates: in singlicate; n = 1
CSNK1G2 = settings: concentration: 1 μM, replicates: in singlicate; n = 1
CSNK1G3 = settings: concentration: 1 μM, replicates: in singlicate; n = 1
CSNK2A1 = settings: n = 1
CSNK2A2 = settings: n = 1
CTK = system: T1, CTK; settings: concentration: 1 μM, replicates: in singlicate; n = 1
T1 construct: gene MATK

[1] = concentration: 1 μM, replicates: in singlicate
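Also: KINOMEscan kinase panel screen.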

O=c1cc(N2CCOCC2)nc2n(Cc3cccc4ccccc34)ccn12 [GSK2333389]
%Inh (CHEK1): 20% | %Inh (CHEK2): 0% | %Inh (CIT): 9% | %Inh (CLK1): 48% | %Inh (CLK2): 3% | %Inh (CLK3): 0% | %Inh (CLK4): 31% | %Inh (CSF1R-autoinhibited): 0% | %Inh (CSF1R): 4% | %Inh (CSK): 0% | %Inh (CSNK1A1L): 11% | %Inh (CSNK1A1): 13% | %Inh (CSNK1D): 42% | %Inh (CSNK1E): 20% | %Inh (CSNK1G1): 0% | %Inh (CSNK1G2): 0% | %Inh (CSNK1G3): 20% | %Inh (CSNK2A1; [1]): 13% | %Inh (CSNK2A2; [1]): 0% | %Inh (CTK): 1%

COc1ccc(Nc2ncc(C#N)c(Nc3ccccc3C(N)=O)n2)cc1N1CCN(C)CC1.Cl [GSK1558669]
%Inh (CHEK1): 100% | %Inh (CHEK2): 78% | %Inh (CIT): 69% | %Inh (CLK1): 99.8% | %Inh (CLK2): 99.3% | %Inh (CLK3): 85% | %Inh (CLK4): 99.7% | %Inh (CSF1R-autoinhibited): 67% | %Inh (CSF1R): 99.9% | %Inh (CSK): 85% | %Inh (CSNK1A1L): 97.3% | %Inh (CSNK1A1): 82% | %Inh (CSNK1D): 66% | %Inh (CSNK1E): 78% | %Inh (CSNK1G1): 50% | %Inh (CSNK1G2): 0% | %Inh (CSNK1G3): 27% | %Inh (CSNK2A1; [1]): 99.7% | %Inh (CSNK2A2; [1]): 99.9% | %Inh (CTK): 56%

COc1ccc(COc2cc(-n3cnc4ccccc43)sc2C(N)=O)cc1 [GSK1024304]
%Inh (CHEK1): 0% | %Inh (CHEK2): 0% | %Inh (CIT): 29% | %Inh (CLK1): 27% | %Inh (CLK2): 48% | %Inh (CLK3): 17% | %Inh (CLK4): 12% | %Inh (CSF1R-autoinhibited): 0% | %Inh (CSF1R): 4% | %Inh (CSK): 0% | %Inh (CSNK1A1L): 13% | %Inh (CSNK1A1): 0% | %Inh (CSNK1D): 0% | %Inh (CSNK1E): 30% | %Inh (CSNK1G1): 11% | %Inh (CSNK1G2): 5% | %Inh (CSNK1G3): 22% | %Inh (CSNK2A1; [1]): 4% | %Inh (CSNK2A2; [1]): 13% | %Inh (CTK): 0%

Fc1ccc(-c2nn3c(OCC(F)(F)F)cccc3c2-c2ccncc2)cc1 [GW514784]
%Inh (CHEK1): 0% | %Inh (CHEK2): 30% | %Inh (CIT): 99.1% | %Inh (CLK1): 2% | %Inh (CLK2): 0% | %Inh (CLK3): 0% | %Inh (CLK4): 0% | %Inh (CSF1R-autoinhibited): 36% | %Inh (CSF1R): 0% | %Inh (CSK): 0% | %Inh (CSNK1A1L): 35% | %Inh (CSNK1A1): 92.9% | %Inh (CSNK1D): 96.4% | %Inh (CSNK1E): 99% | %Inh (CSNK1G1): 0% | %Inh (CSNK1G2): 0% | %Inh (CSNK1G3): 16% | %Inh (CSNK2A1; [1]): 0% | %Inh (CSNK2A2; [1]): 0% | %Inh (CTK): 0%

O=C(NCCNc1ccnc(Nc2ccc(F)cc2)n1)c1cc2ccccc2s1 [GSK1379874]
%Inh (CHEK1): 2% | %Inh (CHEK2): 0% | %Inh (CIT): 22% | %Inh (CLK1): 29% | %Inh (CLK2): 0% | %Inh (CLK3): 26% | %Inh (CLK4): 37% | %Inh (CSF1R-autoinhibited): 8% | %Inh (CSF1R): 0% | %Inh (CSK): 0% | %Inh (CSNK1A1L): 9% | %Inh (CSNK1A1): 0% | %Inh (CSNK1D): 0% | %Inh (CSNK1E): 37% | %Inh (CSNK1G1): 0% | %Inh (CSNK1G2): 0% | %Inh (CSNK1G3): 21% | %Inh (CSNK2A1; [1]): 7% | %Inh (CSNK2A2; [1]): 19% | %Inh (CTK): 52%

Nc1nccc(-c2c(-c3ccc(F)cc3)ncn2C2CCN(CC(F)(F)F)CC2)n1 [SB-236560]
%Inh (CHEK1): 0% | %Inh (CHEK2): 38% | %Inh (CIT): 66% | %Inh (CLK1): 0% | %Inh (CLK2): 6% | %Inh (CLK3): 17% | %Inh (CLK4): 0% | %Inh (CSF1R-autoinhibited): 68% | %Inh (CSF1R): 0% | %Inh (CSK): 0% | %Inh (CSNK1A1L): 2% | %Inh (CSNK1A1): 92.7% | %Inh (CSNK1D): 86% | %Inh (CSNK1E): 96.6% | %Inh (CSNK1G1): 0% | %Inh (CSNK1G2): 1% | %Inh (CSNK1G3): 0% | %Inh (CSNK2A1; [1]): 0% | %Inh (CSNK2A2; [1]): 0% | %Inh (CTK): 7%

O=c1cc(N2CCOCC2)nc2n(Cc3cccc(Cl)c3Cl)c(C3CC3)nn12 [GSK2358994]
%Inh (CHEK1): 15% | %Inh (CHEK2): 0% | %Inh (CIT): 0% | %Inh (CLK1): 27% | %Inh (CLK2): 25% | %Inh (CLK3): 14% | %Inh (CLK4): 0% | %Inh (CSF1R-autoinhibited): 0% | %Inh (CSF1R): 0% | %Inh (CSK): 8% | %Inh (CSNK1A1L): 0% | %Inh (CSNK1A1): 0% | %Inh (CSNK1D): 7% | %Inh (CSNK1E): 11% | %Inh (CSNK1G1): 0% | %Inh (CSNK1G2): 5% | %Inh (CSNK1G3): 23% | %Inh (CSNK2A1; 1 µM): 16% | %Inh (CSNK2A2; 1 µM): 0% | %Inh (CTK): 0%

COc1cc2ncn(-c3cc(OCc4sccc4Cl)c(C(N)=O)s3)c2cc1OC [GSK448459]
%Inh (CHEK1): 0% | %Inh (CHEK2): 6% | %Inh (CIT): 27% | %Inh (CLK1): 39% | %Inh (CLK2): 23% | %Inh (CLK3): 2% | %Inh (CLK4): 14% | %Inh (CSF1R-autoinhibited): 0% | %Inh (CSF1R): 18% | %Inh (CSK): 10% | %Inh (CSNK1A1L): 6% | %Inh (CSNK1A1): 0% | %Inh (CSNK1D): 16% | %Inh (CSNK1E): 28% | %Inh (CSNK1G1): 4% | %Inh (CSNK1G2): 0% | %Inh (CSNK1G3): 13% | %Inh (CSNK2A1; [1]): 25% | %Inh (CSNK2A2; [1]): 34% | %Inh (CTK): 0%

O=c1cc(N2CCOCC2)nc2n(Cc3cccc(C(F)(F)F)c3)ccn12 [GSK2297543]
%Inh (CHEK1): 0% | %Inh (CHEK2): 0% | %Inh (CIT): 27% | %Inh (CLK1): 17% | %Inh (CLK2): 20% | %Inh (CLK3): 0% | %Inh (CLK4): 6% | %Inh (CSF1R-autoinhibited): 0% | %Inh (CSF1R): 0% | %Inh (CSK): 0% | %Inh (CSNK1A1L): 16% | %Inh (CSNK1A1): 24% | %Inh (CSNK1D): 17% | %Inh (CSNK1E): 0% | %Inh (CSNK1G1): 13% | %Inh (CSNK1G2): 0% | %Inh (CSNK1G3): 8% | %Inh (CSNK2A1; [1]): 0% | %Inh (CSNK2A2; [1]): 9% | %Inh (CTK): 0%

CN1c2ccc(CNc3ccc(F)cc3)cc2-c2c(cnn2C)S1(=O)=O
%Inh (CHEK1): 0% | %Inh (CHEK2): 0% | %Inh (CIT): 1% | %Inh (CLK1): 0% | %Inh (CLK2): 11% | %Inh (CLK3): 0% | %Inh (CLK4): 17% | %Inh (CSF1R-autoinhibited): 1% | %Inh (CSF1R): 0% | %Inh (CSK): 0% | %Inh (CSNK1A1L): 0% | %Inh (CSNK1A1): 1% | %Inh (CSNK1D): 0% | %Inh (CSNK1E): 0% | %Inh (CSNK1G1): 0% | %Inh (CSNK1G2): 0% | %Inh (CSNK1G3): 0% | %Inh (CSNK2A1; [1]): 0% | %Inh (CSNK2A2; [1]): 0% | %Inh (CTK): 0%

From PMC5540273 (PLoS ONE, 2017)
